Consider 10 molecules from PubChem BioAssay (EPA / NIEHS).

The structures appear in SMILES notation. Several values for one entry are separate records, joined by “and”; a condition that tells them apart may be missing. Identical values can stand only once. Inconclusive results are not listed. More than one record can exist for a structure, and the calls need not agree. Activity calls are given as the source filed them. The calls were made as follows, unless noted: active = hit-call score of the fitted dose curve at least 0.9, where 1 is the maximum; inactive = score below 0.9.

The target of experiment [1] is human Retinoid X Receptor beta (RXRb), RXRB (gene 6257) (UniProt P28702). Nature of the experiment: ATG_RXRb_TRANS: Attagene TRANS-FACTORIAL HepG2 Assay for human Retinoid X Receptor beta (RXRb) (AID 2283013; active = hit-call score of the fitted dose curve at least 0.9, where 1 is the maximum). In outline: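 HepG2 cells were transiently transfected with multiplexed GAL4-UAS reporters and a chimeric RXRb-Gal4 construct, then exposed for 24 h. Reporter mRNA was quantified by RT-PCR, FAM labeling, HpaI digestion and capillary electrophoresis; gain of signal was scored against DMSO.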

Experiment [2] has as its target human Thyroid Receptor alpha (THRa1), THRA (gene 7067) (UniProt P10827). The experiment can be described thus: ATG_THRa1_TRANS: Attagene TRANS-FACTORIAL HepG2 Assay for human Thyroid Receptor alpha (THRa1) (AID 2283014; active = hit-call score of the fitted dose curve at least 0.9, where 1 is the maximum). An outline of the steps:
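Reporter transcript induction, read by capillary electrophoresis of 6-FAM-labelled RT-PCR products, reflects activity of a transfected THRa1-Gal4 fusion in HepG2 liver cells. Cells were dosed for 24 h; activity was fitted in the positive direction against DMSO.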

Experiment [3] concerns the target human Vitamin D Receptor (VDR), VDR (gene 7421) (UniProt P11473). The experiment can be described thus: ATG_VDR_TRANS: Attagene TRANS-FACTORIAL HepG2 Assay for human Vitamin D Receptor (VDR) (AID 2283022; active = hit-call score of the fitted dose curve at least 0.9, where 1 is the maximum). An outline of the steps:
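Steps: transfect HepG2 with GAL4-UAS-driven reporter constructs; dose compounds 24 h; isolate RNA, reverse-transcribe, PCR-amplify with 6-FAM-labelled primer extension and HpaI digestion; quantify fragments by capillary electrophoresis relative to DMSO.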

Read-out in experiment [4]: E-selectin (Homo sapiens) (UniProt P16581)
The experiment can be described thus: BSK_3C_Eselectin: BioMAP Diversity Plus: 3C Assay for Eselectin Biomarker Activity (AID 2283015). The conditions noted are these: primary human endothelial cells (HUVEC); actives raise or lower the signal. In outline: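 ELISA read-out of E-selectin on endothelial monolayers after 24 h chemical treatment. Human umbilical vein primary cells served as the system, with DMSO defining baseline activity for bidirectional fitting.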

Read-out in experiment [5]: Interleukin-1 alpha (IL1a), IL1A (gene 3552)
The experiment can be described thus: BSK_BE3C_IL1a: BioMAP Diversity Plus: BE3C Assay for Interleukin-1 alpha (IL1a) Biomarker Activity (AID 2283016). The settings on record: primary human bronchial epithelial cells; actives raise or lower the signal. An outline of the steps:
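Human primary bronchial epithelial cells, 24 h chemical exposure; IL-1a quantified by ELISA, fitted bidirectionally against DMSO. Cytotoxicity assessed in parallel by SRB total-protein staining at the time of measurement.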

Read-out in experiment [6]: Monocyte Chemoattractant Protein-1 (MCP1), CCL2 (gene 6347)
Nature of the experiment: BSK_3C_MCP1: BioMAP Diversity Plus: 3C Assay for Monocyte Chemoattractant Protein-1 (MCP1) Biomarker Activity (AID 2283017). The settings on record: primary human endothelial cells (HUVEC); actives raise or lower the signal. An outline of the steps: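 ELISA read-out of MCP-1 from human umbilical vein endothelial cell cultures harvested 24 h post-dosing. Gain or loss of signal was fitted relative to DMSO.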

Read-out in experiment [7]: Monocyte Chemoattractant Protein-1 (MCP1), CCL2 (gene 6347)
Nature of the experiment: BSK_4H_MCP1: BioMAP Diversity Plus: 4H Assay for Monocyte Chemoattractant Protein-1 (MCP1) Biomarker Activity (AID 2283018). The settings on record: primary human endothelial cells (HUVEC); actives raise or lower the signal. In outline:
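Human umbilical vein endothelial cells (4H system) exposed to chemicals for 24 h in 96-well format. MCP-1 measured by ELISA; bidirectional fitting against DMSO, with SRB total-protein staining in parallel cultures for cytotoxicity.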

Read-out in experiment [8]: Human Leukocyte Antigen - DR isotype (HLADR), HLA-DRA (gene 3122)
The experiment can be described thus: BSK_3C_HLADR: BioMAP Diversity Plus: 3C Assay for Human Leukocyte Antigen - DR isotype (HLADR) Biomarker Activity (AID 2283019).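 As to outcome: ELISA of cell-surface HLA-DR on HUVEC 24 h after dosing.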 The conditions noted are these: primary human endothelial cells (HUVEC); actives raise or lower the signal. In outline:
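ELISA readout of surface HLA-DR on human umbilical vein endothelium, taken 24 h after chemical treatment. Gain- and loss-of-signal were both fitted relative to DMSO.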

Read-out in experiment [9]: Interleukin-8 (IL8), CXCL8 (gene 3576)
Nature of the experiment: BSK_3C_IL8: BioMAP Diversity Plus: 3C Assay for Interleukin-8 (IL8) Biomarker Activity (AID 2283020). The settings on record: primary human endothelial cells (HUVEC); actives raise or lower the signal. An outline of the steps: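 Primary human umbilical vein endothelial cells were dosed for 24 h. IL-8 was quantified by ELISA and fitted bidirectionally against DMSO. Cytotoxicity was assessed in parallel cultures by SRB staining at 560 nm.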

Read-out in experiment [10]: Monokine induced gamma interferon (MIG), CXCL9 (gene 4283)
Nature of the experiment: BSK_3C_MIG: BioMAP Diversity Plus: 3C Assay for Monokine induced gamma interferon (MIG) Biomarker Activity (AID 2283021). The settings on record: primary human endothelial cells (HUVEC); actives raise or lower the signal. In outline: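 HUVEC primary endothelial cultures dosed with chemical; MIG quantified by ELISA at 24 h. Data fitted bidirectionally against DMSO control, with parallel SRB total-protein staining for cytotoxicity.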

A short description of experiment [11]: BSK_3C_SRB: Viability Assessment in the BioMAP Diversity Plus: 3C Assay (AID 2283023).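 Also: fitted both ways against DMSO so a hit may be signal rise or drop.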 The conditions noted are these: primary human endothelial cells (HUVEC). In outline:
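Absorbance at 560 nm of sulforhodamine B-stained (0.1%) total protein served as a cytotoxicity readout in human umbilical vein endothelial cells, 24 h after chemical treatment. Signal was fitted bidirectionally relative to DMSO.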

Read-out in experiment [12]: Matrix Metallopeptidase 1 (MMP1), MMP1 (gene 4312)
The experiment can be described thus: BSK_BE3C_MMP1: BioMAP Diversity Plus: BE3C Assay for Matrix Metallopeptidase 1 (MMP1) Biomarker Activity (AID 2283024). The conditions noted are these: primary human bronchial epithelial cells; actives raise or lower the signal. An outline of the steps: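 Human primary bronchial epithelial cells (BE3C system) dosed for 24 h; MMP-1 quantified by ELISA. Bidirectional fit against DMSO; cytotoxicity tracked in parallel cultures by SRB total-protein staining.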

Experiment [13] in a line: BSK_3C_Vis: BioMAP Diversity Plus: 3C Assay for Morphology Visualization (AID 2283025).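 Also: light microscopy image of cell morphology used as background control; fitted both ways so gain or loss versus DMSO counts.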 The settings on record: primary human endothelial cells (HUVEC). An outline of the steps:
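Human umbilical vein endothelial cell morphology was inspected by light microscopy 24 h after chemical dosing; scored bidirectionally relative to DMSO.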

Read-out in experiment [14]: Pselectin, SELP (gene 6403)
The experiment can be described thus: BSK_4H_Pselectin: BioMAP Diversity Plus: 4H Assay for Pselectin Biomarker Activity (AID 2283026). The conditions noted are these: primary human endothelial cells (HUVEC); actives raise or lower the signal. In outline: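 Primary human umbilical vein endothelial cells were treated 24 h, and cell-surface P-selectin was then quantified by ELISA. Bidirectional fit versus DMSO; cytotoxicity checked in parallel cultures by SRB total-protein staining.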

Experiment [15] in a line: BSK_4H_SRB: Viability Assessment in the BioMAP Diversity Plus: 4H Assay (AID 2283027).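 Also: cells exposed to compound for 24 h before staining.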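 As to AC50: curves fitted both ways versus DMSO so AC50 may be loss or gain.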 The conditions noted are these: primary human endothelial cells (HUVEC). In outline: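 Human umbilical vein endothelial cells, 24 h after chemical dosing; total protein measured by 0.1% sulforhodamine B staining after 10% TCA fixation, read at 560 nm. Bidirectional fitting against DMSO.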

Experiment [16] is described as follows: BSK_BE3C_SRB: Viability Assessment in the BioMAP Diversity Plus: BE3C Assay (AID 2283028). The settings on record: primary human bronchial epithelial cells. An outline of the steps: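 Cells (human bronchial epithelial, primary) are treated with chemicals, and after 24 h the parallel cultures are fixed in 10% TCA. These are then stained with 0.1% SRB and read at 560 nm. Gain or loss of signal is fitted relative to DMSO.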

Read-out in experiment [17]: Thrombomodulin, THBD (gene 7056)
The experiment can be described thus: BSK_3C_Thrombomodulin: BioMAP Diversity Plus: 3C Assay for Thrombomodulin Biomarker Activity (AID 2283029). The conditions noted are these: primary human endothelial cells (HUVEC); actives raise or lower the signal. In outline: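 Human umbilical vein endothelial cells were exposed to chemicals for 24 h; cell-surface thrombomodulin quantified by ELISA, with bidirectional fitting against DMSO baseline.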

Read-out in experiment [18]: Urokinase-type plasminogen activator receptor (uPAR), PLAUR (gene 5329)
The experiment can be described thus: BSK_4H_uPAR: BioMAP Diversity Plus: 4H Assay for Urokinase-type plasminogen activator receptor (uPAR) Biomarker Activity (AID 2283030). The conditions noted are these: primary human endothelial cells (HUVEC); actives raise or lower the signal. An outline of the steps: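 Cell-surface uPAR ELISA signal, measured 24 h after dosing human umbilical vein endothelial cells, was analyzed with bidirectional fitting relative to DMSO. Parallel SRB staining of total protein tracked overt cytotoxicity.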

Read-out in experiment [19]: Vascular endothelial growth factor receptor 2 (Homo sapiens) (UniProt P35968)
Nature of the experiment: BSK_4H_VEGFRII: BioMAP Diversity Plus: 4H Assay for Vascular endothelial growth factor receptor 2 (VEGFR2) Biomarker Activity (AID 2283031).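 As to AC50: cell-surface VEGFR2 protein level quantified by ELISA.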 The settings on record: primary human endothelial cells (HUVEC); actives raise or lower the signal. An outline of the steps: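 ELISA read-out of VEGFRII in primary human umbilical vein endothelium, taken 24 h after chemical treatment. Responses are expressed relative to DMSO, with bidirectional fitting.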

Read-out in experiment [20]: Human Leukocyte Antigen - DR isotype (HLADR), HLA-DRA (gene 3122)
The experiment can be described thus: BSK_BE3C_HLADR: BioMAP Diversity Plus: BE3C Assay for Human Leukocyte Antigen - DR isotype (HLADR) Biomarker Activity (AID 2283032). The conditions noted are these: primary human bronchial epithelial cells; actives raise or lower the signal. In outline: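 Human primary bronchial epithelial cells (BE3C system) exposed to compound for 24 hours; cell-surface HLA-DR measured by ELISA, fitted bidirectionally relative to DMSO. Total protein by SRB in parallel cultures tracked cytotoxicity.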

Sequence of human Vitamin D Receptor (VDR), VDR (gene 7421) (P11473 whole entry, looked up, the tested form may be a part): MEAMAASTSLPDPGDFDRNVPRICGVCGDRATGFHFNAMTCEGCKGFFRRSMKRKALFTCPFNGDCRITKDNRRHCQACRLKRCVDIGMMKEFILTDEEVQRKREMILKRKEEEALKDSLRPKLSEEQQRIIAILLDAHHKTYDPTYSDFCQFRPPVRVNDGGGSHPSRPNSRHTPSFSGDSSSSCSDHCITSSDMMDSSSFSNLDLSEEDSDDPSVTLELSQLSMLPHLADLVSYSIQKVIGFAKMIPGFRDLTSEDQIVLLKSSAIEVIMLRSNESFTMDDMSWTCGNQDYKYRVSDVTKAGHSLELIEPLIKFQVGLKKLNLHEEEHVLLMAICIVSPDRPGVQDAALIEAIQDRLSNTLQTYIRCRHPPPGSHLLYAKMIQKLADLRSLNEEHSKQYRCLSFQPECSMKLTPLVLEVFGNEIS
Sequence of E-selectin (Homo sapiens) (P16581 whole entry, looked up): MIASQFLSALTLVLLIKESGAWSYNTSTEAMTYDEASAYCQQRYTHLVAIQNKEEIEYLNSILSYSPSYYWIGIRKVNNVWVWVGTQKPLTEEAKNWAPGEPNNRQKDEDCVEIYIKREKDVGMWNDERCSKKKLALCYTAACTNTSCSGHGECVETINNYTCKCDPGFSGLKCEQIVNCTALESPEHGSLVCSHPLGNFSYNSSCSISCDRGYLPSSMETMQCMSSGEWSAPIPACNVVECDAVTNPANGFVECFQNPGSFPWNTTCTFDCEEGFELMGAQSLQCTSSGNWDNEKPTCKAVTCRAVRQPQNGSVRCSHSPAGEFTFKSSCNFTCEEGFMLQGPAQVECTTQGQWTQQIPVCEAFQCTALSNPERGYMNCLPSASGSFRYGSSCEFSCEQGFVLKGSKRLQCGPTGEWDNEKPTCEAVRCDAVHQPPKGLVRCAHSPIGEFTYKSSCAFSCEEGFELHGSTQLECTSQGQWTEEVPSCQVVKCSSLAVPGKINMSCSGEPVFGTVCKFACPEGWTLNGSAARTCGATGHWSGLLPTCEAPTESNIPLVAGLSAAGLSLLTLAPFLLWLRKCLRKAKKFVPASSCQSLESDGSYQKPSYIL
Sequence of human Retinoid X Receptor beta (RXRb), RXRB (gene 6257) (P28702 whole entry, looked up, the tested form may be a part): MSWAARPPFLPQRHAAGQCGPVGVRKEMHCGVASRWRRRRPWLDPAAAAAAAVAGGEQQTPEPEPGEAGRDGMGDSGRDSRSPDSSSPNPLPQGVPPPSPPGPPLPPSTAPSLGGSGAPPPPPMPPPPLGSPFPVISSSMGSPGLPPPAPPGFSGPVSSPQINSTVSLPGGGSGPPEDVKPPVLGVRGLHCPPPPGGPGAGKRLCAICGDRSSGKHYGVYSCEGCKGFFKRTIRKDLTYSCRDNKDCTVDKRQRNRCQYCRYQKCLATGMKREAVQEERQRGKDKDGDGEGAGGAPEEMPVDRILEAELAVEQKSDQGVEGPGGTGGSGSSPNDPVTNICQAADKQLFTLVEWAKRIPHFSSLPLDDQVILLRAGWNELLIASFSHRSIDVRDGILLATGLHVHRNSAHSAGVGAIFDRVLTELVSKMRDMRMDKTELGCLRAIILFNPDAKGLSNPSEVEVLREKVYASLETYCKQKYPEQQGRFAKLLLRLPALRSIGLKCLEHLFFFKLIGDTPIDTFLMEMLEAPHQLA
Sequence of human Thyroid Receptor alpha (THRa1), THRA (gene 7067) (P10827 whole entry, looked up, the tested form may be a part): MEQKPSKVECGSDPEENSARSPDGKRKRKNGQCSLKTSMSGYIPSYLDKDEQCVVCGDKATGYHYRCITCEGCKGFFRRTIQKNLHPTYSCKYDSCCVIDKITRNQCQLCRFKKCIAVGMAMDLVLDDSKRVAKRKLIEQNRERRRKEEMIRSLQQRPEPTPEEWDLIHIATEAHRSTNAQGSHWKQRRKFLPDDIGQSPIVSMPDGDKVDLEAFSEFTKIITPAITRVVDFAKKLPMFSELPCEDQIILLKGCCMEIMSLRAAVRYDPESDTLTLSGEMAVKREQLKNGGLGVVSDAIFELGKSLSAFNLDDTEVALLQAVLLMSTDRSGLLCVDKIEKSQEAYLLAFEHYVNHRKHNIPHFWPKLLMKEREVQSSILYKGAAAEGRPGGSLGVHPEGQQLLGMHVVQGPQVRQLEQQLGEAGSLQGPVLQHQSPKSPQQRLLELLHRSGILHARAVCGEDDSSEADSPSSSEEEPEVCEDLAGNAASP

Regarding `CCc1ccc2c(c1)C(=O)c1ccccc1C2=O`, the molecule was called inactive in experiment [1], in [2] and in experiment [3].
The term AC50 denotes the midpoint of the concentration-response curve, whichever way the signal moves. With `CCCCC(CC)COC(=O)c1ccccc1O` (stereo not given), the molecule was called inactive in experiment [1], in experiment [5], in experiment [10], in experiment [12], in experiment [16] and in experiment [17]. In addition, the result in experiment [18] and in experiment [20] was inactive. For the same molecule, the AC50 in [4] was 10 µM (active); in [6], 15.9 µM (active); in experiment [7], 16.2 µM (active); in [8] it was 18.1 µM (active); in experiment [9] it was 10 µM (active); in experiment [11], 15.7 µM (active). Moreover, the AC50 was 19.9 µM (active) in [13], 16.2 µM (active) in [14], 18.2 µM (active) in [15] and 18.8 µM (active) in experiment [19].
Take `Cc1ccc2c(c1)C(=O)c1ccccc1C2=O`: the call in experiment [1] and in experiment [3] was inactive.
As to `Nc1ccc(N)c(Cl)c1`, the call in experiment [1], in experiment [4], in experiment [5], in experiment [9], in experiment [10] and in experiment [16] was inactive. Moreover, the outcome in experiment [17], in experiment [18], in experiment [19] and in experiment [20] was inactive. Besides, the AC50 was 5.26 µM (active) in experiment [4]; 20 µM (active) in experiment [5]; 32.4 µM (active) and 31.9 µM (active) in experiment [6]; 26.1 µM (active) and 14.6 µM (active) in experiment [7]; 30.2 µM (active) and 31.4 µM (active) in experiment [8]; 28.6 µM (active) and 30.6 µM (active) in experiment [11]. Besides, the AC50 in [12] is 150 nM (active) and 1.5 µM (active); in experiment [14], 6.21 µM (active) and 3.97 µM (active); in [15] it was 27.4 µM (active) and 30.5 µM (active); in [19], 10.2 µM (active).
As for `CN(C)c1ccc(N=Nc2ccccc2C(=O)O)cc1`, the molecule was classed as inactive in experiment [1] and in [3].
For the molecule `CCCCCCCCCCOS(=O)(=O)O`, the molecule was called inactive in experiment [1] and in experiment [3].
On to `CCCOC(=O)CCCCC(=O)OCCC`, for which the molecule was called inactive in [1] and in experiment [3].
For `CN1C(=O)N(C)C(O)C1O` (stereo not given), the result in [1], in [4], in experiment [5], in experiment [6], in experiment [7] and in experiment [8] was inactive. Moreover, the outcome in [9], in [10], in experiment [11], in experiment [12], in experiment [14] and in [15] was inactive. In addition, the outcome in [16], in [17], in experiment [18], in [19] and in experiment [20] was inactive.
Take `C=C(C)[C@@H]1CCC2=CCC[C@@H](C)[C@]2(C)C1`: the AC50 in experiment [1] was 47.6 µM (active). The outcome in [3] was inactive.
For `CC(C)(C)c1ccc(N)cc1`, the call in experiment [1] and in [3] was inactive.
